Measured values reported in PubChem BioAssay (NCI).
Compounds without any hit were thinned out: in the full panel of roughly 83,000, 20% have a hit.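 The endpoint reported here, percent growth, reads 100 for growth as untreated, 0 for no net growth and -100 for all cells dead.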 Activity calls are given as the source filed them. The calls were made as follows: active = growth percent below 10; inactive = the rest.

How the values were obtained:
Assay in all cases: NCI-60 one-dose screen, 48 h (100 = growth as untreated, 0 = no growth, -100 = all killed)
Conditions in all cases: 10 µM unless noted
HCT-15 colon = system: HCT-15 colon
HT29 colon = system: HT29 colon
SNB-75 CNS = system: SNB-75 CNS
SNB-19 CNS = system: SNB-19 CNS
U251 CNS = system: U251 CNS
PC-3 prostate = system: PC-3 prostate
SK-MEL-5 melanoma = system: SK-MEL-5 melanoma
UACC-62 melanoma = system: UACC-62 melanoma
LOX IMVI melanoma = system: LOX IMVI melanoma
SK-MEL-28 melanoma = system: SK-MEL-28 melanoma

Measured: growth

O=c1[nH]cnc2c1C(c1ccc(Br)cc1)c1sc3c(F)cccc3c1O2 (stereo not given)
inactive: HCT-15 colon 99.2% | HT29 colon 104% | SNB-75 CNS 85.1% | SNB-19 CNS 91.8% | U251 CNS 95.9% | PC-3 prostate 82.9% | SK-MEL-5 melanoma 98.7% | UACC-62 melanoma 82.5% | LOX IMVI melanoma 99.2% | SK-MEL-28 melanoma 105%

NS(=O)(=O)c1ccc(N/C=C/C(=O)c2cc3ccccc3oc2=O)cc1
inactive: HCT-15 colon 93.5% | HT29 colon 108% | SNB-75 CNS 76.1% | SNB-19 CNS 103% | U251 CNS 97.2% | PC-3 prostate 93.7% | SK-MEL-5 melanoma 92.6% | UACC-62 melanoma 93.7% | LOX IMVI melanoma 93% | SK-MEL-28 melanoma 111%

O=C(Nc1ccccc1O)c1ccccc1Nc1ccnc(C(F)(F)F)c1
inactive: HCT-15 colon 104% | HT29 colon 124% | SNB-75 CNS 90.7% | SNB-19 CNS 107% | U251 CNS 102% | PC-3 prostate 94.4% | SK-MEL-5 melanoma 70.7% | UACC-62 melanoma 57.7% | LOX IMVI melanoma 89.3% | SK-MEL-28 melanoma 117%

CCOC(=O)/C=C/c1c(C)[nH]c(=O)[nH]c1=O
inactive: HCT-15 colon 21.3% | HT29 colon 31.4% | SNB-75 CNS 110% | SNB-19 CNS 93.4% | U251 CNS 81.2% | PC-3 prostate 80.9% | SK-MEL-5 melanoma 90.7% | UACC-62 melanoma 87.6% | LOX IMVI melanoma 82.6% | SK-MEL-28 melanoma 117%

O[C@@H](c1cc(C(F)(F)F)nc2c(C(F)(F)F)cccc12)[C@H]1CCCCN1
inactive: HCT-15 colon 77.5% | HT29 colon 53.8% | SNB-75 CNS 36.6% | SNB-19 CNS 54.8% | U251 CNS 47.7% | PC-3 prostate 49.4% | SK-MEL-5 melanoma 82% | UACC-62 melanoma 56.2% | LOX IMVI melanoma 29.4% | SK-MEL-28 melanoma 98.3%

O=C1/C=C/[C@@H](O)[C@@H]2C[C@@H](O)C[C@H]2/C=C/CCC[C@H](CCOCc2ccccc2)O1
inactive: SNB-75 CNS 33.2% | SNB-19 CNS 33.1% | U251 CNS 18.4% | PC-3 prostate 16.5%
active: HCT-15 colon 8.84% | HT29 colon -23.2% | SK-MEL-5 melanoma -88.3% | UACC-62 melanoma 6.3% | LOX IMVI melanoma -59.7% | SK-MEL-28 melanoma -2.95%

O=C(N/N=C/c1ccc([N+](=O)[O-])cc1)c1ccc2nc(-c3ccc(Cl)cc3)[nH]c2c1
inactive: HCT-15 colon 29.9% | SNB-75 CNS 69.3% | SNB-19 CNS 52% | U251 CNS 22.3% | PC-3 prostate 21.4% | UACC-62 melanoma 43.7% | SK-MEL-28 melanoma 45.3%
active: HT29 colon 8.25% | SK-MEL-5 melanoma 2.58% | LOX IMVI melanoma -0.908%

COc1ccc(-c2ccc(=O)oc2C#Cc2cc(OC)c(OC)c(OC)c2)cc1O
inactive: HCT-15 colon 22.5% | SNB-19 CNS 10.7% | U251 CNS 13.6% | PC-3 prostate 23.3% | UACC-62 melanoma 14.8% | LOX IMVI melanoma 23.5% | SK-MEL-28 melanoma 38.9%
active: HT29 colon -9.43% | SNB-75 CNS -13.4% | SK-MEL-5 melanoma -13.6%

O=C(O)C1CN(c2cccc(Cl)c2)N(c2cccc(Cl)c2)C1=O (stereo not given)
inactive: HCT-15 colon 91.8% | HT29 colon 96.2% | SNB-75 CNS 76.9% | SNB-19 CNS 82.8% | U251 CNS 102% | PC-3 prostate 94.6% | SK-MEL-5 melanoma 98% | UACC-62 melanoma 88.5% | LOX IMVI melanoma 88.7% | SK-MEL-28 melanoma 93.1%

N#C/C(=C\c1ccc(Br)cc1)c1cc2ccccc2[nH]1
inactive: HCT-15 colon 94% | HT29 colon 109% | SNB-75 CNS 104% | SNB-19 CNS 94.5% | U251 CNS 95.1% | PC-3 prostate 84.7% | SK-MEL-5 melanoma 97.4% | UACC-62 melanoma 87.8% | LOX IMVI melanoma 95.3% | SK-MEL-28 melanoma 103%

O=C1Nc2ccccc2/C1=C/c1cn(C[C@@H](O)Cn2c3ccccc3c(=O)c3ccccc32)c2ccccc12
inactive: HCT-15 colon 73.9% | HT29 colon 77.8% | SNB-75 CNS 63.6% | SNB-19 CNS 73.1% | U251 CNS 75.2% | PC-3 prostate 51.1% | SK-MEL-5 melanoma 67.1% | UACC-62 melanoma 69.2% | LOX IMVI melanoma 69.1% | SK-MEL-28 melanoma 95.4%

O=C(Nc1ncc(Cc2ccccc2Cl)s1)c1cccs1
inactive: HCT-15 colon 32% | HT29 colon 43.6% | SNB-75 CNS 89.6% | SNB-19 CNS 82.9% | U251 CNS 60.8% | PC-3 prostate 64% | SK-MEL-5 melanoma 73.3% | UACC-62 melanoma 45.9% | LOX IMVI melanoma 62.5% | SK-MEL-28 melanoma 85.2%

CC1=C(C(=O)n2c3ccccc3c3ccccc32)C(c2cccc([N+](=O)[O-])c2)C(C(=O)n2c3ccccc3c3ccccc32)=C(C)N1
inactive: HCT-15 colon 81.9% | HT29 colon 104% | SNB-75 CNS 82.9% | SNB-19 CNS 95.6% | U251 CNS 89.5% | PC-3 prostate 80.7% | SK-MEL-5 melanoma 93.7% | UACC-62 melanoma 87.6% | LOX IMVI melanoma 87.1% | SK-MEL-28 melanoma 103%

O=C(CCCCCCCCC(=O)N/N=C\c1cc(Cl)ccc1O)N/N=C\c1cc(Cl)ccc1O
active: SK-MEL-5 melanoma -37.9% | UACC-62 melanoma 0.989%
inactive: HCT-15 colon 15.6% | HT29 colon 58.9% | SNB-75 CNS 55.6% | SNB-19 CNS 34.8% | U251 CNS 29.5% | PC-3 prostate 26.6% | LOX IMVI melanoma 14.1% | SK-MEL-28 melanoma 41.7%

COc1cc2c(cc1O)[C@@]1(C)[C@H](c3ccccc3Br)OC(=O)N1CC2
inactive: HCT-15 colon 94.9% | HT29 colon 96.7% | SNB-75 CNS 102% | SNB-19 CNS 95.2% | U251 CNS 89.3% | PC-3 prostate 71.3% | SK-MEL-5 melanoma 68% | UACC-62 melanoma 72.1% | LOX IMVI melanoma 90.6% | SK-MEL-28 melanoma 99.1%

COc1ccc(C(O)c2cc3c(N)c(C(=O)Nc4cccc(Cl)c4)sc3nc2C)cc1 (stereo not given)
inactive: HCT-15 colon 11.6% | SNB-75 CNS 31.2% | SNB-19 CNS 28.3% | U251 CNS 23.6% | PC-3 prostate 27.3% | UACC-62 melanoma 27.5% | LOX IMVI melanoma 30.7% | SK-MEL-28 melanoma 65.8%
active: HT29 colon 8.32% | SK-MEL-5 melanoma -16.9%

CN(Cc1cnc2nc(N)nc(N)c2n1)c1c(Cl)cc(C(=O)NC(CCC(=O)O)C(=O)O)cc1Cl (stereo not given)
inactive: HCT-15 colon 28% | HT29 colon 30.4% | SNB-75 CNS 63.9% | SNB-19 CNS 31.7% | U251 CNS 33.4% | PC-3 prostate 22.5% | SK-MEL-5 melanoma 21.3% | UACC-62 melanoma 16.4% | LOX IMVI melanoma 13.8% | SK-MEL-28 melanoma 63.3%

COC(=O)c1ccc2c(c1)c1c(C)c3ccncc3c(C)c1n2C
active: UACC-62 melanoma 3.04% | LOX IMVI melanoma 4.81%
inactive: HCT-15 colon 18.6% | HT29 colon 12.4% | SNB-75 CNS 22% | SNB-19 CNS 29% | U251 CNS 20.9% | PC-3 prostate 31.8% | SK-MEL-5 melanoma 14.5% | SK-MEL-28 melanoma 35.4%

CCN1CCN(CC(=O)Nc2nc3ccc(NCc4ccc(Br)cc4)cc3s2)CC1
inactive: SNB-75 CNS 89.4% | SNB-19 CNS 76.3% | U251 CNS 52.9% | PC-3 prostate 44.6% | SK-MEL-5 melanoma 47.6%
active: HCT-15 colon -18.8% | HT29 colon 2.33% | UACC-62 melanoma -47.1% | LOX IMVI melanoma -76.4% | SK-MEL-28 melanoma -66.6%

O=C(CN1C(=O)NC2NC(=O)NC21)N/N=C/c1ccc(Cl)cc1Cl (stereo not given)
inactive: HCT-15 colon 104% | HT29 colon 110% | SNB-75 CNS 82.8% | SNB-19 CNS 102% | U251 CNS 112% | PC-3 prostate 103% | SK-MEL-5 melanoma 99.5% | UACC-62 melanoma 99% | LOX IMVI melanoma 103% | SK-MEL-28 melanoma 109%

N=C(N)c1ccc(-c2ccc(-c3ccc(F)cc3)s2)s1
inactive: SNB-75 CNS 81% | SK-MEL-5 melanoma 77.6% | SK-MEL-28 melanoma 83.5%
active: HCT-15 colon -74.2% | HT29 colon -76.1% | SNB-19 CNS -57.5% | U251 CNS -89.7% | PC-3 prostate -24.2% | UACC-62 melanoma -67.9% | LOX IMVI melanoma -67.2%

COc1cc(-c2nc(NC(C)=O)sc2-c2ccnc(NCCNS(=O)(=O)c3ccccc3)n2)ccc1Cl
active: HT29 colon 3.97% | SK-MEL-5 melanoma 1.64%
inactive: HCT-15 colon 31.7% | SNB-75 CNS 15.7% | SNB-19 CNS 53.9% | U251 CNS 31.5% | PC-3 prostate 16.3% | UACC-62 melanoma 23% | LOX IMVI melanoma 32.1% | SK-MEL-28 melanoma 35.6%

Cc1ccc2[nH]c(=O)c3c(c2c1)OC(N)=C(C#N)C31C(=O)c2cccc3cccc1c23 (stereo not given)
inactive: HCT-15 colon 105% | HT29 colon 95.6% | SNB-75 CNS 84.4% | SNB-19 CNS 97.1% | U251 CNS 95.2% | PC-3 prostate 89.3% | SK-MEL-5 melanoma 94.3% | UACC-62 melanoma 88.9% | LOX IMVI melanoma 93.5% | SK-MEL-28 melanoma 98.7%

Cn1cccc1/C=C1\C(=O)Nc2ccccc21
inactive: HCT-15 colon 50.9% | HT29 colon 103% | SNB-75 CNS 90.3% | SNB-19 CNS 90.4% | U251 CNS 97.7% | PC-3 prostate 94.2% | SK-MEL-5 melanoma 56.6% | UACC-62 melanoma 90.6% | LOX IMVI melanoma 87.2% | SK-MEL-28 melanoma 112%

CCN(CC)c1ccc(/C=N/NC(=O)c2ccc(Nc3ccnc(C(F)(F)F)c3)cc2)c(O)c1
active: HT29 colon 0.587% | SK-MEL-5 melanoma -50.6% | UACC-62 melanoma 5.86% | LOX IMVI melanoma -25.4%
inactive: HCT-15 colon 19.6% | SNB-75 CNS 37.1% | SNB-19 CNS 15.5% | U251 CNS 14% | PC-3 prostate 19.6% | SK-MEL-28 melanoma 47.4%

CCN1C(=O)N(CC)C2C1NN=C1SCC(=O)N12 (stereo not given)
inactive: HCT-15 colon 82% | HT29 colon 59.5% | SNB-75 CNS 85.8% | SNB-19 CNS 97% | U251 CNS 107% | PC-3 prostate 94% | SK-MEL-5 melanoma 101% | UACC-62 melanoma 85.8% | LOX IMVI melanoma 107% | SK-MEL-28 melanoma 96.6%

Clc1nn2c(Cn3cnc4c(NCc5ccccc5)ncnc43)nnc2c2ccccc12
inactive: HCT-15 colon 25.8% | HT29 colon 56.4% | SNB-75 CNS 37.1% | SNB-19 CNS 61.9% | U251 CNS 34.5% | PC-3 prostate 42% | SK-MEL-5 melanoma 58.6% | UACC-62 melanoma 22.4% | LOX IMVI melanoma 31.3% | SK-MEL-28 melanoma 46%
